About 4,700 (1.3%) of roughly 370,000 compounds were called active. This excerpt belongs to a sample that is enriched for actives. A number with no mark means an inactive call.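 How the source made its calls: active means inhibition above the plate cutoff, the mean of all test compounds on that plate plus 3 SD (cut at about 35% in these data); inactive means the rest.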

This assay is described as follows: small molecules binding CAG repeat RNA – biochemical, fluorescence, primary screen (AID 651821).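 Further: 0% = DMSO alone and 100% = 100 µM mitoxantrone as full dye displacement; higher means more dye released from RNA so lower well fluorescence.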 The following applies: r(CAG) RNA repeat, TO-PRO-1 dye displacement fluorescence; at 3 µM; stronger effect = higher value.
As usually defined, the inhibition is the relative decrease from the control value, in per cent. Turning to `COc1ccc(NC(=O)CSc2nc(NS(=O)(=O)c3ccc(C)cc3)cc(=O)[nH]2)cc1`, the inhibition was 13.4%.
The same measure for `CN(C)S(=O)(=O)c1cccc(C(=O)N/N=C\c2ccco2)c1`: 3.29%; for `CN(C)c1ccc(NC(=O)NC2CCCCN(Cc3ccc(Cl)cc3)C2=O)cc1` (configuration not stated): 5.29%.
The same measure for `Cc1ccc(CSc2nsc(C)c2C#N)cc1`: -2.07%; for `Cc1cc2nc(-c3ccco3)c(Cc3cccc(F)c3)n2c(C)c1Br`: 37% (active); for `Cc1ccc(OCCCC(=O)Nc2ccc(S(=O)(=O)Nc3cc(C)nc(C)n3)cc2)cc1`: 24.9%.
The same measure for `COC(=O)C1=C(C)NC(=S)NC1c1ccc(OC)cc1` (configuration not stated): 1.6%; for `Cc1ccc(N)cc1CN1CCN(c2ncc(Cc3ccccc3)cn2)CC1`: 3.17%.
As to `CCOc1cc(/C=C(/C#N)c2ccc(Cl)cc2)cc(Cl)c1OCC(=O)O`, the inhibition is 16.7%.
For the molecule `CCOc1ccc(C(=O)Nc2ccc(S(=O)(=O)Nc3cc(C)on3)cc2)cc1`, the inhibition was 39.1% (active).
Turning to `CC1CCCCN1S(=O)(=O)c1ccc(C(=O)Nc2nnc(-c3cccs3)o2)cc1` (configuration not stated), the inhibition was 49% (active).
In the case of `COc1cc(NC(=O)C2CCCN(S(=O)(=O)c3ccc(C(C)(C)C)cc3)C2)cc(OC)c1` (configuration not stated) it was 9.76%; in that of `O=C(Nc1nnc(-c2ccccc2)o1)c1cccc(S(=O)(=O)N2CCOCC2)c1`, 8.5%.
The same measure for `CS(=O)(=O)c1ccccc1C(=O)Nc1ccc2sccc2c1`: 2.53%; for `Cc1ccc(-n2c(SCC(=O)Nc3cccc4ccccc34)nnc2-c2ccccn2)cc1`: 3.79%; for `O=C(C(=O)N1CCC(c2ccccc2)CC1)c1ccccc1`: 1.3%.
The same measure for `CCOC(=O)c1cnc(SCC(=O)Nc2cccc(OC)c2)nc1N`: 1.08%.
As to `CC[C@@H]1Cc2cc(O)ccc2C2=C1c1ccc(O)cc1C[C@H]2CC`, the inhibition was 6.76%.
As to `Cc1ccc(S(=O)(=O)N(Cc2ccccc2)c2ccccn2)cc1[N+](=O)[O-]`, the inhibition was -3.84%.
In the case of `FC(F)(F)c1cccc(Cn2ccc3ccc(-c4ccc5ccn(Cc6ccccc6)c5c4)cc32)c1` it was 11%; in that of `COc1cccc(NC(=O)N(C)C[C@@H]2OCc3cn(nn3)CCCC(=O)N([C@@H](C)CO)C[C@H]2C)c1`, 1.49%.
In the case of `Cc1cc(C)cc(OCC(=O)Nc2cc(NC(=O)COc3cc(C)cc(C)c3)cc(C(=O)O)c2)c1` it was 61.8% (active); in that of `COC(=O)CSc1ncnc2c1cnn2-c1ccc(C)cc1C`, -5.94%; in that of `C=C(C)C1CC23C(=O)C4(C(=O)c5ccccc5)C[C@@]5(C)CCC(CC2C1(C)C)(C4=O)C35OC` (some centres not stated), 8.07%.
Take `COC(=O)c1c(NC(=O)C2CC(C)=C(C)CC2C(=O)O)sc2c1CCCCC2` (configuration not stated): the inhibition was 53.5% (active).
Consider `Cc1ccccc1CN1CCCCC(NC(=O)Nc2ccccc2F)C1=O` (configuration not stated), for which the inhibition was 4.44%.
Turning to `COc1ccc(S(=O)(=O)NCC(c2ccc(C)cc2)N2CCN(C)CC2)cc1OC` (configuration not stated), the inhibition is -10.5%.
In the case of `Cc1ccc(CSc2nc3[nH]ncc3c(=O)[nH]2)cc1` it was -3.55%; in that of `Cc1cc(/C=C2/C(=N)N3C(=NC2=O)SN=C3S(C)(=O)=O)c(C)n1-c1ccccc1`, 58.3% (active); in that of `CN(Cc1ccccc1)CC(O)COc1ccc(CNCc2cc3ccccc3s2)cc1` (configuration not stated), -2.3%.
In the case of `C=CCSc1nnc(N2C(=O)C(O)=C(C(=O)c3ccco3)C2c2ccc(F)cc2)s1` (configuration not stated) it was 18.7%; in that of `C=CS(=O)(=O)N(Cc1nnn(Cc2ccccc2)c1Br)[C@H](C(=O)OC)C(C)C`, -1.47%; in that of `CCCCNc1cccc2c1S(=O)(=O)N[C@@H](C)CO2`, 0.84%.
The same measure for `O=C(N/N=C/c1sc(N2CCCCC2)nc1-c1cccs1)c1cccnc1`: 5.88%; for `COC(=O)C[C@@H]1CC[C@@H]2[C@H](COc3ccc(NC(=O)c4cccc(F)c4)cc3C(=O)N2C)O1`: -0.86%.
`CN(C)Cc1ccc(F)cc1Sc1cc(Cl)ccc1Cl`: the inhibition was -7.65%.
In the case of `Cc1cc(N2C(=O)C(O)=C(C(=O)c3ccc(C)o3)C2c2ccc(OCc3ccccc3)cc2)no1` (configuration not stated) it was 49.3% (active); in that of `COC(=O)c1c(-c2ccc(OC)cc2)c2c(c3c4cc(OC)ccc4n(S(=O)(=O)c4ccc(F)cc4)c13)C(=O)N(C)C2`, 14.1%.
The same measure for `COc1ccc(CSc2nnc(-c3cccc(C)c3)n2C)cc1`: -0.02%; for `Cc1ccnc(NS(=O)(=O)c2ccc(NC(=O)c3ccc(S(=O)(=O)N4CCOCC4)cc3)cc2)n1`: 12.3%; for `CCc1ccc(-n2c(=S)sc3c(=O)n(-c4ccccc4OC)c(=S)[nH]c32)cc1`: 9%.
In the case of `COc1ccccc1C(=O)NC1CCCCN(C(C)C)C1=O` (configuration not stated) it was -0.3%; in that of `O=C(/C=C/Nc1ccc(S(=O)(=O)Nc2cnc3ccccc3n2)cc1)c1cccnc1`, 5.52%.
Turning to `O=C(CCC1CCN(C(=O)c2cccc(Cl)c2F)CC1)Nc1ccccc1`, the inhibition was -5.06%.
The same measure for `Cc1oc2cc([N+](=O)[O-])c(O)c([N+](=O)[O-])c2c1C(=O)c1ccc(Br)cc1`: 67.6% (active); for `Cc1nc(NC(=O)C(C)(C)C)sc1[N+](=O)[O-]`: 2.08%.
In the case of `CCOc1ccc(C(=O)Nc2cccc(SC)c2)cc1` it was -4.59%; in that of `Cc1cccc(NC(=O)C[C@H]2CC[C@H]3[C@@H](COc4ccc(NC(=O)Nc5ccccc5)cc4C(=O)N3C)O2)c1`, 10.2%; in that of `CC(=O)Nc1ccc(C(=O)Nc2nc(-c3cc(C)n(Cc4ccccc4)c3C)cs2)cc1`, 51.7% (active).
In the case of `Cc1coc2cc3oc(=O)c(CCC(=O)O)c(C)c3cc12` it was -1.41%; in that of `Cc1cc(C)c2oc(C(=O)Nc3ccc(S(=O)(=O)Nc4nccc(C)n4)cc3)cc(=O)c2c1`, 1.83%.
Turning to `COc1ccc(-n2c(SCC(=O)Nc3ccc4cn[nH]c4c3)nnc2-c2cccnc2)cc1`, the inhibition is 5.12%.
Turning to `COc1cc(NS(=O)(=O)c2ccc(N/C=C(\C=O)c3nc4cc(Cl)ccc4o3)cc2)nc(OC)n1`, the inhibition was 60.3% (active).
In the case of `COC(=O)C(Cc1c[nH]c2ccccc12)NC(=O)CCNC(=O)c1ccco1` (configuration not stated), the inhibition was 2%.
Consider `CCCCC(NC(=O)c1cccc(Br)c1)C(=O)O` (configuration not stated), for which the inhibition was 0.46%.
For the molecule `O=C(CSc1nc2ccccc2n1Cc1ccccc1Cl)N/N=C\c1c[nH]c2ccccc12`, the inhibition is 12.2%.
In the case of `CCOC(=O)c1c(-c2ccc(-c3ccccc3)cc2)csc1NC(=O)CCC(=O)O` it was 43.3% (active); in that of `CCC(=O)Nc1ccc2c(c1)C(=O)N(C)[C@H]1CC[C@H](CC(=O)NCCOC)O[C@@H]1CO2`, -0.44%.
The same measure for `O=c1ccc2cc(S(=O)(=O)Nc3ccccc3F)ccc2o1`: -1.01%; for `C=CCN(C)CC#Cc1ccccc1`: -0.11%; for `Cc1ccc(NS(=O)(=O)c2ccc(N/N=C/c3ccccc3OCC(=O)O)c([N+](=O)[O-])c2)c(C)c1`: 86.9% (active).
In the case of `COc1ccc2c(C(C)c3ccc(N)cc3)cn(C)c2c1` (configuration not stated) it was 5.87%.
As to `CC(=N\NC(=O)c1cc(Br)ccc1O)/C(=N/O)C(=O)Nc1ccccc1`, the inhibition is 36.5% (active).
The same measure for `Cc1ccc(C)c(NC(=O)CCS(=O)(=O)c2ccccc2)c1`: 5.79%.
Turning to `O=C(c1cnn(-c2ccc(Cl)cc2)c1)c1ccccc1O`, the inhibition was 2.23%.
In the case of `COc1ccc(CN(CCN2CCOCC2)C(=O)c2ccc(C)cc2)cc1OC` it was 1.93%.
The same measure for `Cc1noc(NS(=O)(=O)c2ccc(NC(=O)c3oc4ccc(F)cc4c3C)cc2)c1C`: 75.7% (active); for `CCOCCCNC(=O)C(NC(=O)Cc1c[nH]c2ccccc12)c1ccc(OC)cc1` (configuration not stated): -4.93%.
The same measure for `CCOC(=O)c1c(C)nn(-c2ncccc2NC(=O)CCC(=O)O)c1C`: 3.15%; for `COc1ccc(C(=O)Nc2cccc(/C=C(/CCC(=O)O)c3nc4ccccc4s3)c2)cc1`: 71.7% (active).
For the molecule `Cc1ccc(S(=O)(=O)NCCCn2ccnc2)cc1C(=O)NC(C)C`, the inhibition was -1.64%.
In the case of `NC(c1csc(NC(=O)Nc2ccccc2Oc2ccccc2)n1)c1ccccc1Cl` (configuration not stated) it was 14%; in that of `NC(=O)c1c(Nc2nc3c(F)cccc3s2)sc2c1CCCC2`, 52.5% (active); in that of `CC(C)[C@@H](C)/C=C/[C@@H](C)[C@H]1CC[C@@H]2[C@]1(C)CCC1[C@]23C=C[C@]2(C[C@@H](O)CC[C@]12C)N(c1ccc([N+](=O)[O-])cn1)O3` (some centres not stated), 27.1%.
Consider `O=S(=O)(Nc1ccc2ccccc2c1)N1CCCCC1`, for which the inhibition was 4.05%.
With `CC(CC(=O)N1CCN(c2ccccc2)CC1)S(=O)(=O)c1ccc2c(c1)NC(=O)CS2` (configuration not stated), the inhibition was -1.08%.
The same measure for `COc1cccc(/C=N/Nc2ccc(S(=O)(=O)Nc3ccccc3C(=O)O)cc2[N+](=O)[O-])c1O`: 93.8% (active).
In the case of `O=C1CC[C@@H](COc2ccc3[nH]cc(-c4ccccc4)c3c2-c2ccccc2)N1` it was 6.86%.
In the case of `COC(=O)[C@]12C[C@H](CC(=O)NCc3cccc4ccccc34)C(=O)N(CCc3ccc(OC)c(OC)c3)C1=C[C@H](C1CCCC1)O[C@@H]2C` it was 6.55%; in that of `CCCNC(=O)C1(C)CCN1C(=O)Cc1ccc(-c2ccccc2)cc1` (configuration not stated), 0.2%.
`CSCC[C@H](NC(=O)OC(C)(C)C)C(=O)N/N=C/c1cc2ccc(C)cc2nc1Cl`: the inhibition is 3.07%.
The same measure for `COC(=O)[C@]12C[C@H](CC(=O)N3CCOCC3)C(=O)N(Cc3ccc(Cl)cc3Cl)C1=C[C@H](C(C)C)O[C@@H]2C1CC1`: 4.69%.
